Experimental data published in ChEMBL document CHEMBL2218924, “A broad activity screen in support of a chemogenomic map for kinase signalling research and drug discovery” (Biochem J, 2013).

Experiments:
[1] = biological target: Serine/threonine-protein kinase MRCK beta (Homo sapiens) (UniProt Q9Y5S2); conditions: at 1 µM
[2] = biological target: Serine/threonine-protein kinase MRCK beta (Homo sapiens) (UniProt Q9Y5S2); conditions: at 10 µM
[3] = biological target: Ribosomal protein S6 kinase alpha-5 (Homo sapiens) (UniProt O75582); conditions: at 1 µM
Ribosomal protein S6 kinase alpha-5 (Homo sapiens), sequence (O75582 whole entry, looked up): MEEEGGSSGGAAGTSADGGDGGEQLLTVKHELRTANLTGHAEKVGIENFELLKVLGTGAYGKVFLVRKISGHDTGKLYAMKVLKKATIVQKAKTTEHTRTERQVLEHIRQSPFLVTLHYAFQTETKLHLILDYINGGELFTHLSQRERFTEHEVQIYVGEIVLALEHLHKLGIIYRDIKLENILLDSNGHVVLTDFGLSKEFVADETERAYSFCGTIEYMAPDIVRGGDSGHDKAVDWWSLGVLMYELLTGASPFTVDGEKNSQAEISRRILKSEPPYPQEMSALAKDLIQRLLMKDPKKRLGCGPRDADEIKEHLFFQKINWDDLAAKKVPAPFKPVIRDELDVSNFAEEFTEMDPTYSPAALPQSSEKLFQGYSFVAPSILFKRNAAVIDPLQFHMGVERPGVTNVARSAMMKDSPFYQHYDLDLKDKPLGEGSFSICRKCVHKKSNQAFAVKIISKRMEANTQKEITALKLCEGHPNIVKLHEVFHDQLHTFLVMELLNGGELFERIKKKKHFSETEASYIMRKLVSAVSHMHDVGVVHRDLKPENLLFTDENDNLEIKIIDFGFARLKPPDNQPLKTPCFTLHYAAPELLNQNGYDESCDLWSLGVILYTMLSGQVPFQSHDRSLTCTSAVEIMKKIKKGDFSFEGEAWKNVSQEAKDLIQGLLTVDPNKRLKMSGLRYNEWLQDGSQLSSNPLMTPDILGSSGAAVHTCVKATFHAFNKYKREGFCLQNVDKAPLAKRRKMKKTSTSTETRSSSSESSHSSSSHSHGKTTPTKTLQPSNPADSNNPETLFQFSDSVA

[4] = biological target: Ribosomal protein S6 kinase alpha-5 (Homo sapiens) (UniProt O75582); conditions: at 10 µM
[5] = biological target: Ribosomal protein S6 kinase alpha-4 (Homo sapiens) (UniProt O75676); conditions: at 1 µM
Ribosomal protein S6 kinase alpha-4 (Homo sapiens), sequence (O75676 whole entry, looked up): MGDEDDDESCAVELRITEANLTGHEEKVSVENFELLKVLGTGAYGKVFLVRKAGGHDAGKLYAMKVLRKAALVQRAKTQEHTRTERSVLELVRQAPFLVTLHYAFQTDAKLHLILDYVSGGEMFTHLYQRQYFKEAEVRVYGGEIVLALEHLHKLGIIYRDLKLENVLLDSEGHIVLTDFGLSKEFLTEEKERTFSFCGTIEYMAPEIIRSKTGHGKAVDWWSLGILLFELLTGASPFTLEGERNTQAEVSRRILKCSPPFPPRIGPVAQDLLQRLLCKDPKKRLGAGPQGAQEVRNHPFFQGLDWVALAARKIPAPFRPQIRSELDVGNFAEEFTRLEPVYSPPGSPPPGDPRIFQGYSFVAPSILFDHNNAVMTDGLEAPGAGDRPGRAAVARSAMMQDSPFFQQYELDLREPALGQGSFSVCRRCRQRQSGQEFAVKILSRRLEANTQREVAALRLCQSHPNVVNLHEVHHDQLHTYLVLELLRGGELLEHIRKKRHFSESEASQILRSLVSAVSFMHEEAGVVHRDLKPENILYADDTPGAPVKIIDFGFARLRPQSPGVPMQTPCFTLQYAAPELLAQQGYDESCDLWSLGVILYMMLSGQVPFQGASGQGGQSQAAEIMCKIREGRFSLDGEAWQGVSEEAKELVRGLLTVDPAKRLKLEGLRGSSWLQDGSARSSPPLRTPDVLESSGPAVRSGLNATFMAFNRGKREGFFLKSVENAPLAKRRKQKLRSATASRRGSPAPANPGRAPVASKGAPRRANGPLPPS

[6] = biological target: Ribosomal protein S6 kinase alpha-4 (Homo sapiens) (UniProt O75676); conditions: at 10 µM
[7] = biological target: SRSF protein kinase 3 (Homo sapiens) (UniProt Q9UPE1); conditions: at 1 µM
SRSF protein kinase 3 (Homo sapiens), sequence (Q9UPE1 whole entry): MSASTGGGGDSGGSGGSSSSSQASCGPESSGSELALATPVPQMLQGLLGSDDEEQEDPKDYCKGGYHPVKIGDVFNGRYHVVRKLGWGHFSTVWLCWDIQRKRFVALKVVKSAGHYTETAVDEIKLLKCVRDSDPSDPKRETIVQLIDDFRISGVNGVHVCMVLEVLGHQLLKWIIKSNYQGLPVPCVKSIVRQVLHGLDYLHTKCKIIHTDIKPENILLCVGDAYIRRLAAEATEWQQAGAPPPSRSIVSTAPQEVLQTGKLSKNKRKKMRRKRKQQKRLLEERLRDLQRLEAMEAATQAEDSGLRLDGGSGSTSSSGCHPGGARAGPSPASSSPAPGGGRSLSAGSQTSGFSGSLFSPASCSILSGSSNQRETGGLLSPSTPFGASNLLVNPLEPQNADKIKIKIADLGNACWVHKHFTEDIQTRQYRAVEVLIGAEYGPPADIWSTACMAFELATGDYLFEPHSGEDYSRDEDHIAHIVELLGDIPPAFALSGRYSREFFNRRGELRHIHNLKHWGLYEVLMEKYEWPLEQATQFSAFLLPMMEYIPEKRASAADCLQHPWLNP

[8] = biological target: SRSF protein kinase 3 (Homo sapiens) (UniProt Q9UPE1); conditions: at 10 µM
[9] = biological target: T1, Serine/threonine-protein kinase 4 (Homo sapiens) (UniProt Q13043); conditions: at 1 µM
T1 sequence (whole entry): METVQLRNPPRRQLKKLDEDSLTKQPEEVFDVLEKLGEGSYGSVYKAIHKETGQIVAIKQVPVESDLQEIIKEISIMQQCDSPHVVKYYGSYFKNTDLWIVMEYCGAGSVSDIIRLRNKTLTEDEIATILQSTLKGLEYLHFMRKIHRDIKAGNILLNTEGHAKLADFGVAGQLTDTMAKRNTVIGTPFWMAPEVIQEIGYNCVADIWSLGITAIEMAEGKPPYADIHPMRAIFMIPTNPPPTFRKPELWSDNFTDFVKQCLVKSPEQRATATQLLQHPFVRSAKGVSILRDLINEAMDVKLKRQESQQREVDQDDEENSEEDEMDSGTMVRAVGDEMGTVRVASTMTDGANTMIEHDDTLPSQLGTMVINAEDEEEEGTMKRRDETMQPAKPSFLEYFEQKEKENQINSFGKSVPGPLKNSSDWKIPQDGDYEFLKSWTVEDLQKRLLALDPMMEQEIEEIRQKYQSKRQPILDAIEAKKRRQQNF

[10] = biological target: T1, Serine/threonine-protein kinase 4 (Homo sapiens); conditions: at 10 µM

Serine/threonine-protein kinase MRCK beta (Homo sapiens), sequence (Q9Y5S2 whole entry): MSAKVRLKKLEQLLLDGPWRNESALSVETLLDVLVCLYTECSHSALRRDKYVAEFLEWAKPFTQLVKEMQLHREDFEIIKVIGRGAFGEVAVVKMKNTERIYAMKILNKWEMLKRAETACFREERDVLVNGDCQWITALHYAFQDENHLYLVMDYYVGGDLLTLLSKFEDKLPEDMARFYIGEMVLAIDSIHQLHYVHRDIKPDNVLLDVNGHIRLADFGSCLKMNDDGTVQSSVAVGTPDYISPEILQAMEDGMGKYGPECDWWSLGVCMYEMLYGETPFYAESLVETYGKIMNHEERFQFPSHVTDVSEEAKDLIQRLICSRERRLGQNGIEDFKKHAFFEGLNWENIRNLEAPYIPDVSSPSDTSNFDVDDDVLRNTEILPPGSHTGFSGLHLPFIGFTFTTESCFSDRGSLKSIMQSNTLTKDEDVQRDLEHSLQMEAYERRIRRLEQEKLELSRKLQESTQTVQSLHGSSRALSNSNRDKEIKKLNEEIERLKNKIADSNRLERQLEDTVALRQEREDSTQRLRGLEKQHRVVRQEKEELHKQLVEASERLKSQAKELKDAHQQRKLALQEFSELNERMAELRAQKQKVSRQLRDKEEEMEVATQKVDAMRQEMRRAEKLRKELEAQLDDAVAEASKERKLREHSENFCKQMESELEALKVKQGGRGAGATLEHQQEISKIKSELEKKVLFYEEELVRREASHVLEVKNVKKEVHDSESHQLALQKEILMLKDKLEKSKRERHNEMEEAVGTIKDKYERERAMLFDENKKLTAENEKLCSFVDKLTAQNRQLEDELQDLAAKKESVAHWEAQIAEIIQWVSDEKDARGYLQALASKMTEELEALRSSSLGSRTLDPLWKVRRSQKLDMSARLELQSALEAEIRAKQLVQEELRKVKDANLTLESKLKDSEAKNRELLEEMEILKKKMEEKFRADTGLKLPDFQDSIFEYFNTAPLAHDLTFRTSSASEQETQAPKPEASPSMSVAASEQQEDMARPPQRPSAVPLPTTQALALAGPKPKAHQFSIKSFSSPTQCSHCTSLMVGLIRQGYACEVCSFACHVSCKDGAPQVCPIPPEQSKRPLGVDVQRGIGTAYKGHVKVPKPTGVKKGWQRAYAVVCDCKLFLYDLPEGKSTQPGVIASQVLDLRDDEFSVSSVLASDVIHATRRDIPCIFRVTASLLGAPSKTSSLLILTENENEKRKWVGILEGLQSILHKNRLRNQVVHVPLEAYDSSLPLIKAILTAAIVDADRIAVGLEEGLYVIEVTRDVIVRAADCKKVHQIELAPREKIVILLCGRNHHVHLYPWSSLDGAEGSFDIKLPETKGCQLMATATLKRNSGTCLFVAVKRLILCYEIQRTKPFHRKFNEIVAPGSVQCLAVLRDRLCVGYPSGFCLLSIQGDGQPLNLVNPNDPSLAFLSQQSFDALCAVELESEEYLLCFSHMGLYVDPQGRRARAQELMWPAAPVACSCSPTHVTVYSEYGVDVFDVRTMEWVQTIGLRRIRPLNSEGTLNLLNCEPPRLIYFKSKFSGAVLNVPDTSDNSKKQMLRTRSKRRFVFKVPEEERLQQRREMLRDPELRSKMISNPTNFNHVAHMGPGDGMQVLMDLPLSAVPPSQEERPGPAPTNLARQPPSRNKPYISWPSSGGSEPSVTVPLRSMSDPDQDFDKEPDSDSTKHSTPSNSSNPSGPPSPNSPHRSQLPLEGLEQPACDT

Row | Compound | residual activity [1] [%] | residual activity [2] [%] | residual activity [3] [%] | residual activity [4] [%] | residual activity [5] [%] | residual activity [6] [%] | residual activity [7] [%] | residual activity [8] [%] | residual activity [9] [%] | residual activity [10] [%]
1 | CO[C@@H]1[C@H](N(C)C(=O)c2ccccc2)C[C@H]2O[C@]1(C)n1c3ccccc3c3c4c(c5c6ccccc6n2c5c31)C(=O)NC4 | 85 | 68 | 13 | 8 | 12 | 8 | 96 | 77 | 1 | 2
2 | Oc1c2ccccc2c2c3c(cccc13)N=N2 | 90 | 95 | 93 | 69 | 76 | 36 | 90 | 82 | 52 | 21
3 | c1ccc2c(-c3ccncc3)c[nH]c2c1 | 94 | 60 | – | – | 80 | 54 | 102 | 80 | 89 | 97
4 | c1ccc(-c2n[nH]cc2-c2ccnc3ccccc23)nc1 | 96 | 87 | – | – | 89 | 108 | 109 | 94 | – | –
5 | O=C1Nc2ccc(Br)cc2/C1=C\c1cc2c([nH]1)CCCC2 | 98 | – | 111 | 105 | – | 99 | 101 | 80 | 60 | 75
6 | O=C1Nc2ccccc2/C1=C1/Nc2ccccc2/C1=N\OCCC(O)CO (stereo unspecified) | – | – | 47 | 10 | 15 | 2 | 62 | 42 | 4 | -3
7 | O=C(Nc1cccc(Nc2cc(Nc3cccc(C(F)(F)F)c3)ncn2)c1)C1CC1 | 86 | 89 | 124 | 107 | 96 | 101 | 102 | 25 | 99 | 87
8 | CN(C)CCCn1cc(C2=C(c3c[nH]c4ccccc34)C(=O)NC2=O)c2ccccc21 | – | 40 | 24 | 4 | 18 | 3 | 113 | 55 | 40 | 9
9 | Cc1nc(-c2ccccc2)c(-c2ccncc2)o1 | 105 | 96 | 99 | 94 | 103 | 77 | 112 | 99 | – | 110
10 | Cc1cncc2cccc(S(=O)(=O)N3CCCN(C(=O)CN)C[C@H]3C)c12 | 89 | 80 | 126 | 54 | 66 | 37 | – | 77 | 87 | 75
11 | Cc1ccc(NC2=CC(=O)c3sc(C)nc3C2=O)cc1 | 87 | 86 | 106 | 113 | 96 | 90 | 101 | 103 | 72 | 111
12 | CC(C)n1cnc2/c(=N/c3cccc(Cl)c3)nc(NCCO)[nH]c21 | 85 | 82 | 62 | 50 | 57 | 37 | 61 | 19 | 61 | 58
13 | O=C1c2ccccc2-[n+]2ccc3c([nH]c4ccccc43)c21 | 90 | 85 | 104 | 110 | 97 | 90 | 106 | 99 | 108 | 94
14 | Nc1n[nH]c2nnc(-c3c(-c4ccccc4)nn4ccccc34)cc12 | 90 | 79 | 102 | 113 | 93 | 78 | 93 | 56 | 71 | 87
15 | COc1cc2ncnc(N3CCN(C(=O)Nc4ccc(Oc5ccccc5)cc4)CC3)c2cc1OC | 83 | 87 | 113 | 104 | 93 | 123 | 109 | 79 | 85 | 88
16 | CO[C@H]1C[C@@H]2CC[C@@H](C)[C@@](O)(O2)C(=O)C(=O)N2CCCC[C@H]2C(=O)O[C@H]([C@H](C)C[C@@H]2CC[C@@H](O)[C@H](OC)C2)CC(=O)[C@H](C)/C=C(\C)[C@@H](O)[C@@H](OC)C(=O)[C@H](C)C[C@H](C)/C=C/C=C/C=C/1C | 95 | 104 | 123 | 110 | 87 | 105 | 105 | 88 | 93 | 97
17 | c1ccc(-c2n[nH]c3c2oc2ccccc23)cc1 | 98 | 115 | – | 74 | 95 | 70 | – | – | 88 | 58
18 | CC(=O)c1ccc(N2CCOCC2)cc1O | 100 | 83 | 133 | 108 | 92 | – | – | 88 | 85 | 96
19 | CC(=O)O/N=C1\C(=C2\C(=O)Nc3cc(Br)ccc32)Nc2ccccc21 | 96 | 91 | 99 | 85 | 100 | 74 | 96 | 102 | 50 | 23

Row | Compound | residual activity [1] [%] | residual activity [2] [%] | residual activity [3] [%] | residual activity [4] [%] | residual activity [5] [%] | residual activity [6] [%] | residual activity [7] [%] | residual activity [8] [%] | residual activity [9] [%] | residual activity [10] [%]
20 | CCN(CC)C(=O)c1ccc(Nc2nc(OCC3CCCCC3)c3nc[nH]c3n2)cc1 | – | 34 | 100 | 69 | 64 | 23 | 66 | 15 | 36 | 5
21 | COc1ccc(OC)c2c(=S)c3ccccc3[nH]c12 | 88 | 95 | 93 | 122 | 100 | 89 | 103 | 79 | 74 | 99
22 | Cc1nc2cc3nc(-c4cccs4)cnc3cc2n1C | 105 | 100 | 129 | 101 | 101 | – | 117 | 88 | 105 | 94
23 | N#CCCc1ccc2c(c1)-c1[nH]c3ccc([N+](=O)[O-])cc3c1CC(=O)N2 | 9 | 6 | – | – | – | 79 | – | – | 10 | 6
24 | COc1ccc(CNc2nc(N(CCO)CCO)nc3c2ncn3C(C)C)cc1 | 88 | 83 | 92 | 96 | 88 | 82 | 105 | 84 | 74 | 112
25 | Cc1cc2ncc(-c3ccccc3)nc2cc1C | 92 | 88 | 134 | 103 | 92 | 103 | – | 87 | – | 125
26 | COc1cc2ncnc(Nc3ccc(NC(=O)c4ccccc4)cc3)c2cc1OC | – | 90 | – | 95 | 106 | 101 | – | 99 | – | 98
27 | Nc1cccc(-c2cc3c(Oc4cccc(O)c4)ncnc3[nH]2)c1 | 95 | 84 | 98 | 117 | 90 | 68 | – | – | 73 | 74
28 | Ic1cccc(CSc2nnc(-c3ccncc3)o2)c1 | 87 | 82 | 95 | 82 | 65 | 53 | 90 | 92 | 106 | 101
29 | COc1cc2ncc(-c3ccccc3)nc2cc1OC | 98 | 79 | – | – | 83 | 88 | 134 | 92 | – | –
30 | CCC(=O)Nc1ccc2ncnc(Nc3cccc(Br)c3)c2c1 | 89 | 77 | 113 | 112 | 94 | 116 | 94 | 84 | 91 | 95
31 | COc1cc2ncnc(Nc3ccc(O)c(Br)c3)c2cc1OC | 91 | 71 | 117 | 108 | 83 | 72 | 95 | 90 | 81 | 55
32 | Cc1cc(Nc2nc(-c3ccccc3)nc3ccccc23)n[nH]1 | 96 | 99 | 72 | 39 | 59 | 14 | 46 | 16 | 48 | 6
33 | CC[n+]1c(/C=C/N(C)c2ccccc2)n(-c2ccccc2)c2ccc(-c3nc4ccccc4s3)cc21 | 98 | 83 | 139 | 99 | 108 | 96 | 107 | 82 | 103 | 73
34 | Cc1ccc(S(=O)(=O)/C=C/C#N)cc1 | 89 | 92 | 111 | 125 | 105 | 99 | 100 | 102 | 79 | 109
35 | Cc1cccc(-c2[nH]c(C(C)(C)C)nc2-c2ccc3c(c2)OCO3)n1 | 83 | 86 | 135 | – | 97 | 104 | – | – | 102 | 105
36 | Nc1ccc2ncnc(NCCc3ccc(Oc4ccccc4)cc3)c2c1 | 103 | 107 | 109 | 111 | 92 | 72 | 111 | 86 | 89 | 102
37 | N#Cc1cnc2cnc(NCc3cccnc3)cc2c1Nc1ccc(F)c(Cl)c1 | – | – | – | – | 5 | 2 | 119 | 99 | 93 | 91
